For one sequence, binding signal results are on record in article PMC7862700, “An all-to-all approach to the identification of sequence-specific readers for epigenetic DNA modifications on cytosine”.

Holding throughout (assay): DAPPL (digital affinity profiling via proximity ligation, sequencing); 10 mM Tris-HCl pH 7.5, 50 mM NaCl, 1 mM DTT, 4% glycerol, room temperature, 30 min; GST-TFs on glutathione beads, 16-mer random dsDNA library, 0.1% formaldehyde crosslink after washing; high values mean tight binding
One assay addresses T1, FLI1 (Homo sapiens, UniProt Q01543 1-452).
T1 sequence: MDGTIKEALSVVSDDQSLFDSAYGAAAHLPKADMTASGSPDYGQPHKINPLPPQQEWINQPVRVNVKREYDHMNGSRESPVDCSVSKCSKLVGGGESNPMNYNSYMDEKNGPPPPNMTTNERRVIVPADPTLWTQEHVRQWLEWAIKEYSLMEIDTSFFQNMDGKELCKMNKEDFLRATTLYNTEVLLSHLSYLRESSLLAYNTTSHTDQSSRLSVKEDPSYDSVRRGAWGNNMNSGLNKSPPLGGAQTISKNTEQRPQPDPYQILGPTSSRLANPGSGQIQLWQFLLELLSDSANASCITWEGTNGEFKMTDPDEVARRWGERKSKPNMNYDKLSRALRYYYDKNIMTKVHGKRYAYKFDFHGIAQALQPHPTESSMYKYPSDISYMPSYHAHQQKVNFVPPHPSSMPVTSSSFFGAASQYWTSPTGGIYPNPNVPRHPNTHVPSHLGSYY
The conditions noted are these: protein: recombinant; tags: N-terminal GST; dsDNA, one strand shown. Put shortly: (§1)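 Each value of binding signal is a hexamer's read frequency for a factor divided by the same hexamer's frequency in the tag-only sample. Barcoded, bead-captured GST fusions of human transcription factors made in yeast were pooled with that sample and incubated with 200 nmole of a random double-stranded 16-mer DNA library in Tris/NaCl/DTT/glycerol buffer at room temperature for 30 min. Washing, 0.1% formaldehyde crosslinking, proximity ligation, PCR and Illumina NextSeq500 sequencing followed.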

A further assay concerns the target T2, ELK1 (Homo sapiens, UniProt P19419 1-428).
T2 sequence: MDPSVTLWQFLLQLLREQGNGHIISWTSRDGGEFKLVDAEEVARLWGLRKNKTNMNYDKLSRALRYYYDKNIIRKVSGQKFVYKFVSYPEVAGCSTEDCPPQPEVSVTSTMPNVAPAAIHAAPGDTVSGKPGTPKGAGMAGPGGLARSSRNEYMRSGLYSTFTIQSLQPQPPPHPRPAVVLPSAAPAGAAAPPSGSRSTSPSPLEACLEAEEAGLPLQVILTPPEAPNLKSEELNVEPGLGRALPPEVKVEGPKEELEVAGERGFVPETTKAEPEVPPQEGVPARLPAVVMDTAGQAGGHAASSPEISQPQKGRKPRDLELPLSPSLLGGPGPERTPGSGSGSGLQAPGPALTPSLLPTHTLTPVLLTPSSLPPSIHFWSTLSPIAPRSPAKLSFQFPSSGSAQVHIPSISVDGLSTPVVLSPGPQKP
The conditions noted are these: protein: recombinant; tags: N-terminal GST; dsDNA, one strand shown. A digest of the protocol:
as §1

For another assay, the target named is T3, GABPA (Homo sapiens, UniProt Q06546 1-454).
T3 sequence: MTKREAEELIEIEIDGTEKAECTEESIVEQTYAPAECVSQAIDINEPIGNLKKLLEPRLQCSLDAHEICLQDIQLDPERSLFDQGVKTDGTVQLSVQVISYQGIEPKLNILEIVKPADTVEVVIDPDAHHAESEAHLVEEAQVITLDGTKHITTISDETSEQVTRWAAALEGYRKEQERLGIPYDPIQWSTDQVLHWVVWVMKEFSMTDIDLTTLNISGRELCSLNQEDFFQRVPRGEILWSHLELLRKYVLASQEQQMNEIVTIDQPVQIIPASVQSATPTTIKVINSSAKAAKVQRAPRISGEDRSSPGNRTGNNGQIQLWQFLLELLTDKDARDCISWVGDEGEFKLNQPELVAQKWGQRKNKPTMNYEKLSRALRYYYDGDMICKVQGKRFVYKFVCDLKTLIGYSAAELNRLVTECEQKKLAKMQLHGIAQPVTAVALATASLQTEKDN
The conditions noted are these: protein: recombinant; tags: N-terminal GST; dsDNA, one strand shown. Put shortly:
as §1

The target of the next assay is T4, ERG (Homo sapiens, UniProt P11308 1-479).
T4 sequence: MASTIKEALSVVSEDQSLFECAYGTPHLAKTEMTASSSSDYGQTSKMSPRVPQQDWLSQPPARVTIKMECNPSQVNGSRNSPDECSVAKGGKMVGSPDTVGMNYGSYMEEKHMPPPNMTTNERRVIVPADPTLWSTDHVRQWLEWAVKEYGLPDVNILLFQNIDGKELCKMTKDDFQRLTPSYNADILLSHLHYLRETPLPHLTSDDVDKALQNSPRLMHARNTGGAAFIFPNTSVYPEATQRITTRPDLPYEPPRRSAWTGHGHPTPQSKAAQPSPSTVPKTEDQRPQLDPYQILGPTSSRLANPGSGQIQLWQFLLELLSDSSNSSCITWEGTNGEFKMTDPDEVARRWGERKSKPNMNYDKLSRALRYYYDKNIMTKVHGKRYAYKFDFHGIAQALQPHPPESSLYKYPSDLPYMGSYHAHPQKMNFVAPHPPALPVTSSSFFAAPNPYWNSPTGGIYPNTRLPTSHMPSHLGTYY
The conditions noted are these: protein: recombinant; tags: N-terminal GST; dsDNA, one strand shown. Put shortly: as §1

The target in the next assay is ELF1 (Homo sapiens, UniProt P32519 1-619). The conditions noted are these: protein: recombinant; tags: N-terminal GST; dsDNA, one strand shown. A digest of the protocol:
as §1

A further assay deals with T5, EHF (Homo sapiens, UniProt Q9NZC4 1-300).
T5 sequence: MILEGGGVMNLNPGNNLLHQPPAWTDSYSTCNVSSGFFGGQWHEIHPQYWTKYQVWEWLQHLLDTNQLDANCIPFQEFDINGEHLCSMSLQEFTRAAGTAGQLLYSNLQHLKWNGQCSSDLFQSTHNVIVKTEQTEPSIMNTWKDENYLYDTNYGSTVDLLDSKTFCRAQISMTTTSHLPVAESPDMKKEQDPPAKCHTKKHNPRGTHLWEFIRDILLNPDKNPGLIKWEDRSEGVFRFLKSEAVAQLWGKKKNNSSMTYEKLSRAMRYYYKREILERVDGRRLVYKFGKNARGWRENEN
The conditions noted are these: protein: recombinant; tags: N-terminal GST; dsDNA, one strand shown. A digest of the protocol: as §1

The next assay addresses SPI1 (Homo sapiens, UniProt P17947 1-270). The conditions noted are these: protein: recombinant; tags: N-terminal GST; dsDNA, one strand shown. Put shortly:
as §1

The target in the next assay is SPIB (Homo sapiens, UniProt Q01892 1-262). The conditions noted are these: protein: recombinant; tags: N-terminal GST; dsDNA, one strand shown. Put shortly: as §1
For another assay, the target named is T6, ELK3 (Homo sapiens, UniProt P41970 1-407).
T6 sequence: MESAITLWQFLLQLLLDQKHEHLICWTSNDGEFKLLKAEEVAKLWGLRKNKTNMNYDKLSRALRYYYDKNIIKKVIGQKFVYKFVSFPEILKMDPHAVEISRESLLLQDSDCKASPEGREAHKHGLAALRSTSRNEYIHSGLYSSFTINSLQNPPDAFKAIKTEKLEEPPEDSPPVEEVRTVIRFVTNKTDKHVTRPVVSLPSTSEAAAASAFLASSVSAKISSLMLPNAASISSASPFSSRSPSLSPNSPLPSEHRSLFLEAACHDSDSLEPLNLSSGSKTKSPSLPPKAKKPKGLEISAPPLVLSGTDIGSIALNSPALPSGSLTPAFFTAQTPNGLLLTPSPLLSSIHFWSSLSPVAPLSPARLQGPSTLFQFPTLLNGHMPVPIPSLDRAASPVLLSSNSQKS
The conditions noted are these: protein: recombinant; tags: N-terminal GST; dsDNA, one strand shown. A digest of the protocol: as §1

A further assay deals with T7, FEV (Homo sapiens, UniProt Q99581 1-238).
T7 sequence: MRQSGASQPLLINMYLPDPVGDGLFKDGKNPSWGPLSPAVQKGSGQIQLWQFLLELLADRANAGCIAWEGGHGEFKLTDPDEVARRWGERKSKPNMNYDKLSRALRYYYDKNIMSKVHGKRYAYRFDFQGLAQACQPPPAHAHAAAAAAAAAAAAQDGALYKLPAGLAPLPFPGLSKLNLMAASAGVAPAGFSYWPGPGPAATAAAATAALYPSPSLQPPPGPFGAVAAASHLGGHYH
The conditions noted are these: protein: recombinant; tags: N-terminal GST; dsDNA, one strand shown. A digest of the protocol:
as §1

The next assay concerns the target ETV5 (Homo sapiens, UniProt P41161 1-510). The conditions noted are these: protein: recombinant; tags: N-terminal GST; dsDNA, one strand shown. A digest of the protocol: as §1
Another assay addresses HSF1 (Homo sapiens, UniProt Q00613 1-529). The conditions noted are these: protein: recombinant; tags: N-terminal GST; chain copies: 3; dsDNA, one strand shown. A digest of the protocol:
as §1

For another assay, the target named is ELF4 (Homo sapiens, UniProt Q99607 1-663). The conditions noted are these: protein: recombinant; tags: N-terminal GST; dsDNA, one strand shown. Put shortly:
as §1

The target in the next assay is T8, ELK4 (Homo sapiens, UniProt P28324-2 1-405).
T8 sequence: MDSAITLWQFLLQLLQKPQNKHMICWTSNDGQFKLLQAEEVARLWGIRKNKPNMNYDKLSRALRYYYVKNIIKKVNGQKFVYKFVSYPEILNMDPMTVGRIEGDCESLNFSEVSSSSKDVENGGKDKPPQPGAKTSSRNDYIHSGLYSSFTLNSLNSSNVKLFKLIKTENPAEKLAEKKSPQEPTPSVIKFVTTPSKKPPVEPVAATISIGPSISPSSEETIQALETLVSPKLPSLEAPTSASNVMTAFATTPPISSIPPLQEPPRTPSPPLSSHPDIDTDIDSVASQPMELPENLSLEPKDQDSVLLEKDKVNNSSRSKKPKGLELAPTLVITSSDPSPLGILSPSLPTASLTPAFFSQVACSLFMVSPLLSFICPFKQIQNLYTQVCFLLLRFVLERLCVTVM
The conditions noted are these: protein: recombinant; tags: N-terminal GST; dsDNA, one strand shown. A digest of the protocol:
as §1

In a further assay the target is T9, ETV2 (Homo sapiens, UniProt O00321 1-342).
T9 sequence: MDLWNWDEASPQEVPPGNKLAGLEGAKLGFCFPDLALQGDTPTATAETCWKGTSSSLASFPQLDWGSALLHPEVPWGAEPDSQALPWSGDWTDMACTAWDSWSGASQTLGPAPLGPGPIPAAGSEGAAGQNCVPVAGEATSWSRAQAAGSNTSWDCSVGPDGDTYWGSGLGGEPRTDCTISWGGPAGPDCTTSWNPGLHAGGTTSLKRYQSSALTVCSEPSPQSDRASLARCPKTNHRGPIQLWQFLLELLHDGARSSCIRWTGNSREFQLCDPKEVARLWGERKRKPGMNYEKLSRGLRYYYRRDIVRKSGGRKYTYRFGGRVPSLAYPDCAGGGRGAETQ
The conditions noted are these: protein: recombinant; tags: N-terminal GST; dsDNA, one strand shown. A digest of the protocol: as §1

The target in a further assay is T10, ELF3 (Homo sapiens, UniProt P78545 1-371).
T10 sequence: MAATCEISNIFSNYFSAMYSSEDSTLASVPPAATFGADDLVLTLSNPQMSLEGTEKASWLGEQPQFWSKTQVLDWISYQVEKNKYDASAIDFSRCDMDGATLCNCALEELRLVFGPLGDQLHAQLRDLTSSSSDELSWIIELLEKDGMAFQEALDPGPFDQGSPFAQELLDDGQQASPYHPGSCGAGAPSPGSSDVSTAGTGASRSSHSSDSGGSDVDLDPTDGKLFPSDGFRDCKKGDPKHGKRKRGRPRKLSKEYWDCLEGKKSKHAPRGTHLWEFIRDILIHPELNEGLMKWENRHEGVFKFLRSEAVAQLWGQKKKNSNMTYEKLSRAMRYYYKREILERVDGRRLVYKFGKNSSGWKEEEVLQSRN
The conditions noted are these: protein: recombinant; tags: N-terminal GST; dsDNA, one strand shown. A digest of the protocol: as §1

A further assay addresses CRX (Homo sapiens, UniProt O43186 1-299). The conditions noted are these: protein: recombinant; tags: N-terminal GST; dsDNA, one strand shown. Put shortly: as §1
In another assay the target is ETV1 (Homo sapiens, UniProt P50549 1-477). The conditions noted are these: protein: recombinant; tags: N-terminal GST; dsDNA, one strand shown. Put shortly: as §1
Chain of ETV1 (P50549 whole entry): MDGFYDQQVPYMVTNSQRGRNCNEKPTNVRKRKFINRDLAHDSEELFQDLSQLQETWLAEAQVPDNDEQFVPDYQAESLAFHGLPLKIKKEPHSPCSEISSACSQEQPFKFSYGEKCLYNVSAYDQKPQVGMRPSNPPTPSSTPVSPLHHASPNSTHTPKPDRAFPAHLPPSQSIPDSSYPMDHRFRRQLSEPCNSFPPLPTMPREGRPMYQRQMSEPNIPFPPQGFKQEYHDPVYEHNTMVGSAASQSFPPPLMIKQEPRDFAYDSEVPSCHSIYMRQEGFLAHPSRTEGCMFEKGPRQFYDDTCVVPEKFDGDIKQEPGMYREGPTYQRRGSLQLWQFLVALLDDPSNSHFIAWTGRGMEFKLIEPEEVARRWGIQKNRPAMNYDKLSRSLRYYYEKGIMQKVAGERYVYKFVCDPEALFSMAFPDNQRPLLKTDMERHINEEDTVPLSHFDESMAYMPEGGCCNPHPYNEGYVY

Chain of ELF4 (Q99607 whole entry): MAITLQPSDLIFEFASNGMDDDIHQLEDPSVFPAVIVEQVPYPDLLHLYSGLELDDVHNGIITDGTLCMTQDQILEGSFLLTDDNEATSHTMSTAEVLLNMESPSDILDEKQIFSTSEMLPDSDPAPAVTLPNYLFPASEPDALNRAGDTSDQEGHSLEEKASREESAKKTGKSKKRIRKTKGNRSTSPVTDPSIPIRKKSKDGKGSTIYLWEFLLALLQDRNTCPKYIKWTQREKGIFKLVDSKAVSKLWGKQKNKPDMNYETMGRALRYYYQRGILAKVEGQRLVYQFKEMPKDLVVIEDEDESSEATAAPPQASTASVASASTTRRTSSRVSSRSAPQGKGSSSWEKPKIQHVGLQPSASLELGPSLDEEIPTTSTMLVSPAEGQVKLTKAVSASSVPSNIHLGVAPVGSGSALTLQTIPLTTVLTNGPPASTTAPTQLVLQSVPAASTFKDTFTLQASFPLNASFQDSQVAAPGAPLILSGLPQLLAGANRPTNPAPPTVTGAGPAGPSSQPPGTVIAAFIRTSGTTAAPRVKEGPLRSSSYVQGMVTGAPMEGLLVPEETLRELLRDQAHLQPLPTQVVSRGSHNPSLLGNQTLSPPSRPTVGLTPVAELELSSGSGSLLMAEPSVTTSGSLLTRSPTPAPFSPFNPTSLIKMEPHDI
Chain of ELF1 (P32519 whole entry): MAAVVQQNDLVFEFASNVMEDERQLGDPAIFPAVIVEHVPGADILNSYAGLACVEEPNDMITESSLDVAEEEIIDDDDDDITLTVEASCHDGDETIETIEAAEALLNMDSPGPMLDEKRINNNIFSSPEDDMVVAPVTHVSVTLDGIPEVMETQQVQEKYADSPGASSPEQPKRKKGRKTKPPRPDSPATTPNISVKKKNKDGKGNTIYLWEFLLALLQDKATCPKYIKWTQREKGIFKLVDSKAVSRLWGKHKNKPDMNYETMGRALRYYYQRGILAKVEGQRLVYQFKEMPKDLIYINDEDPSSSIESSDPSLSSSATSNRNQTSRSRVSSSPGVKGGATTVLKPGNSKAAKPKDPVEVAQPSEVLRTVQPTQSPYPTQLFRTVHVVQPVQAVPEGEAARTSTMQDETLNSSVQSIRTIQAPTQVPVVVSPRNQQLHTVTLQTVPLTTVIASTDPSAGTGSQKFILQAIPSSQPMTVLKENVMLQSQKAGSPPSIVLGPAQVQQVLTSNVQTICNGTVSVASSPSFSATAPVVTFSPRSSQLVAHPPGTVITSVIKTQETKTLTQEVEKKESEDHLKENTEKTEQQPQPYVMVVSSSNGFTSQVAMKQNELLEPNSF
Chain of SPIB (Q01892 whole entry): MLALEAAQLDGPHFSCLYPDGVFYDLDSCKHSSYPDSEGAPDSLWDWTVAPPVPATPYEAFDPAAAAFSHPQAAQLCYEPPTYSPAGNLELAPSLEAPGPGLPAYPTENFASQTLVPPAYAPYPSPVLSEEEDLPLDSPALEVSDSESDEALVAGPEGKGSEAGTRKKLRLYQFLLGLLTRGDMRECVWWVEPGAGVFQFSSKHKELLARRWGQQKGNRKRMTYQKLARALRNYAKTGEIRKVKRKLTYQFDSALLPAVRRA
Chain of HSF1 (Q00613 whole entry): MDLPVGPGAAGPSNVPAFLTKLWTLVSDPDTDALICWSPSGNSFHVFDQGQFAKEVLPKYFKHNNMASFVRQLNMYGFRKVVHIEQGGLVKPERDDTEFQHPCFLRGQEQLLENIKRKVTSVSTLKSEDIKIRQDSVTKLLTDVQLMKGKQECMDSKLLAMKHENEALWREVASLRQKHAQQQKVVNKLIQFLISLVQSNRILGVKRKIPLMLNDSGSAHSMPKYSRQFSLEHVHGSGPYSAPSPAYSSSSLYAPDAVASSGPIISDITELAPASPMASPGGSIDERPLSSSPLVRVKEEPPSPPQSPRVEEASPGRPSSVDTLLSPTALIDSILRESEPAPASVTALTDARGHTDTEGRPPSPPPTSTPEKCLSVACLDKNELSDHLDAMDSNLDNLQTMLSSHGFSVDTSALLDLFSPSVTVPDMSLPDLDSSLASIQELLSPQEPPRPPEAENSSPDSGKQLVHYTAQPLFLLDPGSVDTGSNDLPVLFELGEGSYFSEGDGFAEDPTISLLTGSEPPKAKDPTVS
Chain of CRX (O43186 whole entry): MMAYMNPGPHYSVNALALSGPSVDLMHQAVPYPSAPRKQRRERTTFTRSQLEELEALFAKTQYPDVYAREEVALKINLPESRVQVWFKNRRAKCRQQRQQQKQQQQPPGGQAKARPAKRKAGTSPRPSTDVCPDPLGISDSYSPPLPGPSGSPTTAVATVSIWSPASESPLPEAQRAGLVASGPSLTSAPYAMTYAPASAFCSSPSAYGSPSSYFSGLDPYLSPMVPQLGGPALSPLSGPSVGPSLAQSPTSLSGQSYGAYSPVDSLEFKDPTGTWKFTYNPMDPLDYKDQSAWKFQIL
Chain of ETV5 (P41161 whole entry): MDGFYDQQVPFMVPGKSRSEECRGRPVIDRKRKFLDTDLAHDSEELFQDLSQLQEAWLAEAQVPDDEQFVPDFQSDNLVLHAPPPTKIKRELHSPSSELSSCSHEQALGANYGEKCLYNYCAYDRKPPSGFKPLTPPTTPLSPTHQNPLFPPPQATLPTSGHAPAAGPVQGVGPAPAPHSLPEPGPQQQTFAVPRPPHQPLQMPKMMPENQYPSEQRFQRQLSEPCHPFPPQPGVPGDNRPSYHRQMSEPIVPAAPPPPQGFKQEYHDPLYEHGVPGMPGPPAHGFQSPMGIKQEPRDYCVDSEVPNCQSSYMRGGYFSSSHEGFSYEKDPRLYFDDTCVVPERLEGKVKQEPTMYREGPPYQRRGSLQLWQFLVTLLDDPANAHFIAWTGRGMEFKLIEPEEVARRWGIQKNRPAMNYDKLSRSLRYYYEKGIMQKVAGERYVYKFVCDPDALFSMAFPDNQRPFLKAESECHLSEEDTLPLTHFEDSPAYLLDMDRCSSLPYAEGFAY

Consider CTTTCG, for which the binding signal was 1.1 fold enrichment (6-mer frequency, TF over GST control) in the assay with FLI1; 1.21 fold enrichment (6-mer frequency, TF over GST control) with ELK1; 1.26 fold enrichment (6-mer frequency, TF over GST control) with GABPA; 1.15 fold enrichment (6-mer frequency, TF over GST control) with ERG; 1.3 fold enrichment (6-mer frequency, TF over GST control) with ELF1; 1.3 fold enrichment (6-mer frequency, TF over GST control) with EHF. Besides, the binding signal in the assay with SPI1 is 1.23 fold enrichment (6-mer frequency, TF over GST control); with SPIB it was 1.39 fold enrichment (6-mer frequency, TF over GST control); with ELK3, 1.27 fold enrichment (6-mer frequency, TF over GST control); in the assay with FEV it was 1.26 fold enrichment (6-mer frequency, TF over GST control); with ETV5 it was 1.27 fold enrichment (6-mer frequency, TF over GST control); with HSF1, 1.65 fold enrichment (6-mer frequency, TF over GST control). Moreover, the binding signal in the assay with ELF4 was 1.19 fold enrichment (6-mer frequency, TF over GST control); in the assay with ELK4, 1.4 fold enrichment (6-mer frequency, TF over GST control); in the assay with ETV2 it was 1.3 fold enrichment (6-mer frequency, TF over GST control); with ELF3, 1.4 fold enrichment (6-mer frequency, TF over GST control); with CRX, 1.37 fold enrichment (6-mer frequency, TF over GST control); with ETV1 it was 1.36 fold enrichment (6-mer frequency, TF over GST control).
